# Source: PubChem BioAssay (NCI)
# Compounds without any hit were thinned out: in the full panel of roughly 83,000, 20% have a hit.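 Step 1: grow cells in 96-well plates. Step 2: add test compound at a single concentration. Step 3: incubate 48 h. Step 4: record percent growth.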 Values without a mark were called inactive. Active and inactive are the calls of the source. Rule for the calls: active = growth percent below 10; inactive = the rest.
# Tested on: HL-60(TB) leukemia
# Assay: NCI-60 one-dose screen, 48 h (100 = growth as untreated, 0 = no growth, -100 = all killed)
# Details: 10 µM unless noted
row,SMILES,growth
1,N=C(N)c1ccc(-c2ccc(-c3ccccc3)s2)cc1,-34.2% (active)
2,CC(=O)OCC1=CC2OC(=O)C3=COC(OC4OC(CO)C(O)C(O)C4O)C1C32 (stereo not given),120%
3,CCCCCCNC(=O)Oc1ccc(/C(=C(/C)Cc2ccc(OC)cc2)c2ccc(OCCN(C)C)cc2)cc1,47.4%
4,O=c1c2c(=NCCN3CCCC3)cc3c(=O)n(CCCN4CCOCC4)c(=O)c4ccc(c(O)n1CCCN1CCOCC1)c2c4-3,-34.7% (active)
5,NC(=O)SCC(=O)Nc1ccc(S(N)(=O)=O)cc1,103%
6,O=C(CC(C(=O)c1ccccc1)N1CCN(Cc2ccccc2)CC1)c1ccccc1 (stereo not given),28.5%
7,Cc1nc(Nc2cccc(NC(=O)Nc3ccc(Cl)cc3)c2)c2ccccc2n1,78.6%
8,COc1cc(C2=NN(C(C)=O)C(c3cccc(Nc4ccnc5cc(C(F)(F)F)ccc45)c3)C2)cc(OC)c1OC (stereo not given),10.6%
9,CC(C)OCC1CO1 (stereo not given),103%
10,COc1ccc(/C=C/C(=O)c2ccc(NC(=O)CSc3nc4c([nH]3)c(=O)n(C)c(=O)n4C)cc2)cc1OC,99.5%
11,O=C(NCc1ccco1)C1CCN(S(=O)(=O)c2ccc(Cl)cc2)CC1,19.1%
12,O=C(NNC(=O)c1ccc(NC(=O)c2ccccn2)cc1)Nc1ccc([N+](=O)[O-])cc1,97.9%
13,COc1ccc(/C=c2\nc3n(-c4ccccc4)c4nc5c6c(sc5c(=N)n4n-3c2=O)CCCC6)cc1,101%
14,O=C1N=c2ccccc2=C1c1sc(=Nc2ccccc2)n(Nc2ccccc2)c1O,97.5%
15,COc1ccc(Nc2ncc(Br)c(NCCCNC(=O)C3CCC3)n2)cc1,-12.8% (active)
16,CNCCn1c(=O)c2cc(OC)c(OC)cc2c2ccc3cc4c(cc3c21)OCO4,-25.7% (active)
17,COC(=O)N/N=C/c1coc2ccc(Cl)cc2c1=O,105%
18,C#CCOc1cccc(Nc2ncnc3c2ncn3C2CCN(C(=O)CCl)C2)c1 (stereo not given),-56.3% (active)
19,CC(C)(C)n1cc(-c2ccnc(NCCNS(=O)(=O)c3ccccc3)c2)c(-c2cccc(O)c2)n1,45%
20,CN(C)CCC=C1c2ccccc2C(C)(C)c2ccccc21,85.5%

row,SMILES,growth
1,C/C(Cc1ccccc1)=N\O,13.8%
2,CS(=O)(=O)Nc1ccc(Nc2c3ccccc3nc3cc(N)ccc23)cc1,5.48% (active)
3,c1ccc(-c2n(Cc3ccc4ccccc4n3)cc[n+]2Cc2ccc3ccccc3c2)cc1,-54.3% (active)
4,O=[N+]([O-])c1ccc(-c2nc(-c3ccccc3)c(-c3ccccc3)n2-c2ccccc2)cc1,-16.4% (active)
5,COc1ccc(C(=O)C2C(C#N)C(C#N)C3c4ccccc4C=CN23)cc1 (stereo not given),94.7%
6,Cn1c2ccccc2c2ccccc21,95.9%
7,N#Cc1cnn(-c2nc3c(Cl)cccc3s2)c1N,97.7%
8,Nc1c(C(=O)Nc2ccccc2Cl)sc2nc3c(cc12)CN(Cc1ccccc1)CC3,75.6%
9,N#Cc1cnc2cc(OC[C@H](O)CO)c(NC(=O)CC3CSSC3)cc2c1Nc1ccc(OCc2cccc(F)c2)c(Cl)c1,-83.4% (active)
10,N=C(N)c1ccc(-c2ccc(-c3cccs3)s2)nc1,-32.1% (active)
11,CC(C)c1ccc(C(=O)Nc2sc3cc(O)ccc3c2C#N)cc1,-6.25% (active)
12,COc1ccc(C(c2cc(OC)c(OC)c(OC)c2)N2CCCCC2)cc1 (stereo not given),4.36% (active)
13,Cc1ccc(S(=O)(=O)N2CCCC2CO)cc1 (stereo not given),97.7%
14,C=C(C)[C@@H]1CC[C@]2(C(=O)N3CCCNCC3)CC[C@]3(C)[C@H](CC[C@@H]4[C@@]5(C)CCC(=O)C(C)(C)[C@@H]5CC[C@]43C)[C@@H]12,67.4%
15,Clc1ccccc1-c1nc(Nc2nc3ccccc3s2)nc(C(Cl)(Cl)Cl)n1,32.9%
16,O=C1c2[nH]cc(CN[C@@H]3CCCN3)c2C(=O)c2c1c(O)c1ccccc1c2O,-73% (active)
17,C[C@H]1[C@H](C)CC[C@]2(C(=O)OCCOCCOCC[P+](c3ccccc3)(c3ccccc3)c3ccccc3)CC[C@]3(C)C(=CC[C@@H]4[C@@]5(C)CC[C@H](OC(=O)C(Cl)Cl)C(C)(C)[C@@H]5CC[C@]43C)[C@H]12,-48.3% (active)
18,C=C1C(=O)O[C@H]2[C@H]1CC/C(COC(=O)/C=C\C(=O)NCc1ccc(Cn3c(=O)sn(-c4ccc(OC)cc4)c3=O)cc1)=C\CC[C@@]1(C)O[C@@H]21,-35.8% (active)
19,COc1ccc(-c2cc(Cc3cccs3)c(=O)n(Cn3cncn3)n2)cc1,107%
20,CN(C)CCOC(=O)Nc1ccc(Cc2ccc(NC(=O)OCCN(C)C)cc2)cc1,52.8% [100 µM]
